Source: PubChem BioAssay (NCATS)
Records with an inconclusive call do not appear. A call without a number means that no potency is given here. Calls of active or inactive are those of the source. Calls come from the whole dose curve; as a rule, active = well fitted curve in the direction sought with a large enough effect; inconclusive = small, poorly fitted or top-dose-only effect, or another doubt; inactive = no such curve, though single readings can be large; an effect the other way counts as inactive or inconclusive.

Assay: qHTS of pediatric cancer cell lines to identify multiple opportunities for drug repurposing: Primary screen for SK-N-MC cells (AID 1347093)
Details: SK-N-MC viability, CellTiter-Glo luminescence, 48 h; series mostly up to 46 µM
Method in brief: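 Metabolically active cells were quantified by ATP-dependent luminescence (CellTiter-Glo, 15 min at room temperature) following 48 h treatment. Cells had been plated at 500-1,000 per well and settled for 5 h beforehand.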
Potency is the fitted concentration of half-maximal effect.

Compound	Potency
CC(Cc1ccccc1)N(C)Cc1ccco1 (stereo unspecified)	inactive
COc1cccc2c1C(=O)c1c(O)c3c(c(O)c1C2=O)C[C@@](O)(C(=O)CO)CC3OC1CC(N2CCOC(OC)C2)C(O)C(C)O1 (stereo partly specified)	0.0084 µM (active)
CCCCCCCCCC(=O)O[C@H]1CC[C@H]2[C@@H]3CCC4=CC(=O)CC[C@@H]4[C@H]3CC[C@]12C	inactive

Assay: qHTS of pediatric cancer cell lines to identify multiple opportunities for drug repurposing: Primary screen for BT-37 cells (AID 1347094)
Details: BT-37 viability, CellTiter-Glo luminescence, 48 h; series mostly up to 57.3 µM
Method in brief: (§1)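 Quantitative HTS format: each compound titrated (MIPE 11 points from 0.78 nM, NPC 8 points from 0.59 nM) onto cells plated 5 hours earlier. After 48 h at 37 degrees C, CellTiter-Glo luminescence was recorded.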

Compound	Potency
O=C1c2ccccc2C(=O)C1C(=O)C(c1ccccc1)c1ccccc1	inactive
C[C@]12Cc3cn[nH]c3C[C@@H]1CC[C@@H]1[C@@H]2CC[C@@]2(C)[C@H]1CC[C@]2(C)O	inactive
C[C@]12CC[C@H]3[C@@H](CC[C@@]45O[C@H]4C(O)=C(C#N)C[C@]35C)[C@H]1CC[C@H]2O	inactive
CC(Cc1ccccc1)N(C)Cc1ccco1 (stereo unspecified)	inactive
COc1cccc2c1C(=O)c1c(O)c3c(c(O)c1C2=O)C[C@@](O)(C(=O)CO)CC3OC1CC(N2CCOC(OC)C2)C(O)C(C)O1 (stereo partly specified)	0.0276 µM (active)
CCCCCCCCCC(=O)O[C@H]1CC[C@H]2[C@@H]3CCC4=CC(=O)CC[C@@H]4[C@H]3CC[C@]12C	inactive
C[C@](O)(CS(=O)(=O)c1ccc(F)cc1)C(=O)Nc1ccc(C#N)c(C(F)(F)F)c1	19.3 µM (active)

Assay: qHTS of pediatric cancer cell lines to identify multiple opportunities for drug repurposing: Primary screen for NB-EBc1 cells (AID 1347095)
Details: NB-EBc1 neuroblastoma viability, CellTiter-Glo luminescence, 48 h; series mostly up to 46 µM
Method in brief: as §1

Compound	Potency
CC(Cc1ccccc1)N(C)Cc1ccco1 (stereo unspecified)	inactive
CCCCCCCCCC(=O)O[C@H]1CC[C@H]2[C@@H]3CCC4=CC(=O)CC[C@@H]4[C@H]3CC[C@]12C	inactive
C[C@](O)(CS(=O)(=O)c1ccc(F)cc1)C(=O)Nc1ccc(C#N)c(C(F)(F)F)c1	4.69 µM (active)

Assay: qHTS of pediatric cancer cell lines to identify multiple opportunities for drug repurposing: Primary screen for U-2 OS cells (AID 1347096); note: nearly all actives have a fitted effect of over 50% in size
Details: U-2 OS viability, CellTiter-Glo luminescence, 48 h; series mostly up to 46 µM
Method in brief: (§2)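 Viability after 48 h compound treatment at 37C, 500-1,000 cells/well, read as ATP luminescence with CellTiter-Glo. Primary screens used 11-point (MIPE, 0.78 nM-46 µM) or 8-point (NPC, 0.59 nM-46 µM) final concentrations; follow-up screens used 11-point dilutions.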

Compound	Potency
CCN(CC)C(=O)[C@@H]1C=C2c3cccc4[nH]cc(c34)C[C@H]2N(C)C1	inactive
O=C1c2ccccc2C(=O)C1C(=O)C(c1ccccc1)c1ccccc1	inactive
C[C@]12CC[C@H]3[C@@H](CC[C@@]45O[C@H]4C(O)=C(C#N)C[C@]35C)[C@H]1CC[C@H]2O	inactive
COc1cccc2c1C(=O)c1c(O)c3c(c(O)c1C2=O)C[C@@](O)(C(=O)CO)CC3OC1CC(N2CCOC(OC)C2)C(O)C(C)O1 (stereo partly specified)	0.266 µM (active)
CCCCCCCCCC(=O)O[C@H]1CC[C@H]2[C@@H]3CCC4=CC(=O)CC[C@@H]4[C@H]3CC[C@]12C	inactive

Assay: qHTS of pediatric cancer cell lines to identify multiple opportunities for drug repurposing: Primary screen for Saos-2 cells (AID 1347097); note: nearly all actives have a fitted effect of over 40% in size
Details: Saos-2 viability, CellTiter-Glo ATP luminescence, 48 h; series mostly up to 46 µM
Method in brief: as §1

Compound	Potency
C[C@]12Cc3cn[nH]c3C[C@@H]1CC[C@@H]1[C@@H]2CC[C@@]2(C)[C@H]1CC[C@]2(C)O	26.6 µM (active)
C[C@]12CCC(=O)C=C1CC[C@@H]1[C@H]3CC[C@](C)(O)[C@@]3(C)CC[C@@H]12	27.5 µM (active)
CC(Cc1ccccc1)N(C)Cc1ccco1 (stereo unspecified)	inactive
CCCCCCCCCC(=O)O[C@H]1CC[C@H]2[C@@H]3CCC4=CC(=O)CC[C@@H]4[C@H]3CC[C@]12C	inactive
C[C@](O)(CS(=O)(=O)c1ccc(F)cc1)C(=O)Nc1ccc(C#N)c(C(F)(F)F)c1	inactive

Assay: qHTS of pediatric cancer cell lines to identify multiple opportunities for drug repurposing: Primary screen for SK-N-SH cells (AID 1347098); note: nearly all actives have a fitted effect of over 65% in size
Details: SK-N-SH viability, CellTiter-Glo luminescence, 48 h; series mostly up to 57 µM
Method in brief: (§3)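 Cells (500-1,000/well) rested 5 h, then received compounds for 48 h; metabolically active cells were measured by CellTiter-Glo luminescence. Final concentrations spanned up to 46 µM (MIPE, 11-point) or 0.59 nM-46 µM (NPC, 8-point) in primary screens, 11-point in follow-ups.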

Compound	Potency
O=C1c2ccccc2C(=O)C1C(=O)C(c1ccccc1)c1ccccc1	inactive
C[C@]12CC[C@H]3[C@@H](CC[C@@]45O[C@H]4C(O)=C(C#N)C[C@]35C)[C@H]1CC[C@H]2O	12.1 µM (active)
CC(Cc1ccccc1)N(C)Cc1ccco1 (stereo unspecified)	inactive
COc1cccc2c1C(=O)c1c(O)c3c(c(O)c1C2=O)C[C@@](O)(C(=O)CO)CC3OC1CC(N2CCOC(OC)C2)C(O)C(C)O1 (stereo partly specified)	0.0217 µM (active)
C[C@](O)(CS(=O)(=O)c1ccc(F)cc1)C(=O)Nc1ccc(C#N)c(C(F)(F)F)c1	2.41 µM (active)

Assay: qHTS of pediatric cancer cell lines to identify multiple opportunities for drug repurposing: Primary screen for NB1643 cells (AID 1347099); note: nearly all actives have a fitted effect of over 50% in size
Details: NB1643 neuroblastoma viability, CellTiter-Glo luminescence, 48 h; series mostly up to 46 µM
Method in brief: as §1

Compound	Potency
CCN(CC)C(=O)[C@@H]1C=C2c3cccc4[nH]cc(c34)C[C@H]2N(C)C1	inactive
O=C1c2ccccc2C(=O)C1C(=O)C(c1ccccc1)c1ccccc1	inactive
C[C@]12CC[C@H]3[C@@H](CC[C@@]45O[C@H]4C(O)=C(C#N)C[C@]35C)[C@H]1CC[C@H]2O	13.2 µM (active)
CC(Cc1ccccc1)N(C)Cc1ccco1 (stereo unspecified)	inactive
COc1cccc2c1C(=O)c1c(O)c3c(c(O)c1C2=O)C[C@@](O)(C(=O)CO)CC3OC1CC(N2CCOC(OC)C2)C(O)C(C)O1 (stereo partly specified)	0.0266 µM (active)
C[C@](O)(CS(=O)(=O)c1ccc(F)cc1)C(=O)Nc1ccc(C#N)c(C(F)(F)F)c1	2.96 µM (active)

Assay: qHTS of pediatric cancer cell lines to identify multiple opportunities for drug repurposing: Primary screen for LAN-5 cells (AID 1347100)
Details: LAN-5 neuroblastoma viability, CellTiter-Glo luminescence, 48 h; series mostly up to 46 µM
Method in brief: as §2

Compound	Potency
CCN(CC)C(=O)[C@@H]1C=C2c3cccc4[nH]cc(c34)C[C@H]2N(C)C1	71.3 µM (active)
C[C@]12CC[C@H]3[C@@H](CC[C@@]45O[C@H]4C(O)=C(C#N)C[C@]35C)[C@H]1CC[C@H]2O	16.6 µM (active)
CC(Cc1ccccc1)N(C)Cc1ccco1 (stereo unspecified)	inactive
CCCCCCCCCC(=O)O[C@H]1CC[C@H]2[C@@H]3CCC4=CC(=O)CC[C@@H]4[C@H]3CC[C@]12C	inactive
C[C@](O)(CS(=O)(=O)c1ccc(F)cc1)C(=O)Nc1ccc(C#N)c(C(F)(F)F)c1	2.96 µM (active)

Assay: qHTS of pediatric cancer cell lines to identify multiple opportunities for drug repurposing: Primary screen for BT-12 cells (AID 1347101); note: nearly all actives have a fitted effect of over 25% in size
Details: BT-12 viability, CellTiter-Glo luminescence, 48 h; series mostly up to 57.3 µM
Method in brief: as §3

Compound	Potency
CCN(CC)C(=O)[C@@H]1C=C2c3cccc4[nH]cc(c34)C[C@H]2N(C)C1	inactive
O=C1c2ccccc2C(=O)C1C(=O)C(c1ccccc1)c1ccccc1	inactive
C[C@]12Cc3cn[nH]c3C[C@@H]1CC[C@@H]1[C@@H]2CC[C@@]2(C)[C@H]1CC[C@]2(C)O	inactive
C[C@]12CCC(=O)C=C1CC[C@@H]1[C@H]3CC[C@](C)(O)[C@@]3(C)CC[C@@H]12	28.6 µM (active)
CC(Cc1ccccc1)N(C)Cc1ccco1 (stereo unspecified)	inactive
COc1cccc2c1C(=O)c1c(O)c3c(c(O)c1C2=O)C[C@@](O)(C(=O)CO)CC3OC1CC(N2CCOC(OC)C2)C(O)C(C)O1 (stereo partly specified)	0.0692 µM (active)
CCCCCCCCCC(=O)O[C@H]1CC[C@H]2[C@@H]3CCC4=CC(=O)CC[C@@H]4[C@H]3CC[C@]12C	inactive
